A selection: hits, their analogues and other compounds. The true share with any hit is near 2.2%.
CRFR2-BP antag = CRF-BP/CRF-R2 complex antagonism | HEK293 CRF-R2/CRF-BP, CRF-induced calcium fluorescence | inhibition, % at 11.8 µM | 0.59% of 350,000 active | AID 588475;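 active means inhibition of the ligand-induced calcium signal above about 50% at the single tested concentration, limit read from the data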
Myeloid diff 2 = compounds promoting myeloid differentiation; AID 624256; 1% of 360,000 active; ER-HoxA9 myeloid progenitors, lysozyme-GFP differentiation, flow cytometry; calls only at 10 µM;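 active means normalized GFP-positive differentiation at or above the plate's own cutoff, the solvent-only control mean plus 3 SD; inconclusive means no clear call, values can overlap the other calls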;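 further: cells exposed to compound for four days before flow analysis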
CRFR2-BP ag = agonists of human CRF-binding protein/CRF-R2 receptor complex. 0.46% of 350,000 active. HEK293 CRF-R2/CRF-BP, calcium dye fluorescence (FLIPR); percent of saturating CRF peptide response. activation, % at 13.2 µM. AID 588473;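 active means activation of at least 50%, plus an integration ratio under a set limit after plate pattern correction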;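 further: plate controls were neutral control wells without compound for no effect and CRF at EC100 for full effect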
RTF Ca sens inh = cardiac RTF calcium desensitization; P19429+P45379; IANBD-labeled cardiac RTF, Ca2+ fluorescence; inhibition, % at 7.15 µM; 0.12% of 340,000 active;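 active means inhibition above the mean inhibition of all tested compounds plus 3 SD, cut at about 17% in these data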;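 further: assay run at fixed EC70 calcium of 1.6 mM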
cardiac RTF act = cardiac RTF calcium sensitization; P19429+P45379; AID 493008; IANBD-labeled TnC RTF fluorescence at EC20 calcium; 0% EC20 calcium, 100% full calcium; activation, % at 7.2 µM; 0.24% of 340,000 active;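 active means activation above the mean over all tested compounds plus 3 SD, cut at about 30% in these data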;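 further: rise in fluorescence read as greater calcium sensitivity of cardiac thin filaments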
* hit, by the source's call; i = inactive; ? = inconclusive; . = no result shown; + = active, no number; ! = not active in a repeat.

SMILES | CRFR2-BP antag | Myeloid diff 2 | CRFR2-BP ag | RTF Ca sens inh | cardiac RTF act
CCCCn1c(=O)c(C(=O)Nc2cnccn2)c(O)c2ccccc21 | -28.9 | + | 0.5 | -3.6 | 5.0
O=c1[nH]c(=S)n(-c2ccc(Cl)cc2)c(O)c1C=Nc1ccc(N2CCOCC2)cc1 | -87.0 | i | 52.9* | -18.2 | 4.2
CCOC(=O)C(O)(c1ccc(NC(=S)NC(=O)c2ccc(Cl)cc2Cl)c(C)c1)C(F)(F)F (stereo not drawn) | -201.9 | i | 113.9* | 5.8 | -13.4
O=P(/C(=N/O)N1CCOCC1)(N1CCOCC1)N1CCOCC1 | 54.8* | i | -3.2 | 2.7 | -0.3
O=C(CCCN1CCC2(CC1)C(=O)NCN2c1ccccc1)c1ccc(F)cc1 | 10.0 | i | 137.0* | 3.0 | -1.9
CC(C)OCCCNC(=O)c1c(N)n(CC2CCCO2)c2nc3ccccc3nc12 (stereo not drawn) | 3.9 | + | 0.3 | -7.3 | -17.4
CC(=O)Nc1cc(C(=O)N2CCC3(CC2)OCCO3)ccc1S(=O)(=O)c1ccc(C)cc1 | 98.1* | i | -1.9 | -8.3 | -2.5
Cc1cc(Cl)ccc1OCC(=O)O | -24.4 | i | -0.3 | 13.1 | -2.9
O=C1NC(=O)C(=Cc2ccc(N3CCOCC3)o2)C(=O)N1 | -15.6 | i | 17.4 | -64.2 | 46.9*
COC(=O)C1=C(c2ccc(OCc3ccccc3)c(F)c2)C[C@@H]2CC[C@H]1N2C | 10.1 | i | -1.4 | . | .
Cc1cc(C)c(Cn2c(C(=O)O)c(C=O)c3ccccc32)c(C)c1 | -4.3 | i | 9.8 | -61.8 | 64.2*
CCOC(=O)[C@@]1(C#N)[C@@H]2C=CC(C(N)=O)=CN2[C@@H](C(N)=O)[C@@H]1c1cccc(Cl)c1 | -20.8 | + | 5.2 | -6.7 | 17.0
COC(=O)C(O)(c1ccc(NC(=S)NC(=O)c2ccc(Cl)cc2Cl)c(C)c1)C(F)(F)F (stereo not drawn) | -120.4 | i | 30.6 | 6.2 | -0.5
O=c1[nH]c(O)c(C=NCCc2ccccc2)c(=O)[nH]1 | -4.0 | i | 0.4 | -0.8 | 3.8
Cc1ccc(/C=C2\C(=O)NC(=S)N(c3ccc(F)cc3)C2=O)o1 | -1.9 | i | 4.3 | -6.0 | 4.1
Oc1c(Cl)c(Cl)c(Cl)c(Cl)c1Cl | 53.5* | i | 10.7 | 15.7 | -4.2
CC(C)c1ccc(-n2c(O)c(C=NCCN3CCNCC3)c(=O)[nH]c2=S)cc1 | 11.4 | + | -0.6 | -7.1 | 2.0
CCN(CC)c1ccc(N=Cc2c(O)n(Cc3ccccc3)c(=O)[nH]c2=O)cc1 | -193.2 | i | 190.0*! | -10.2 | 3.1
Cc1cc(-c2cc(C)c(N)c(C)c2)cc(C)c1N | 4.2 | i | 0.3 | -8.4 | -0.5
CCCCn1nnnc1C(CCSC)N1CCC(n2c(=O)[nH]c3ccccc32)CC1 (stereo not drawn) | . | i | . | . | .
CN1C(=O)C(=Cc2ccc(N3CCCCC3)o2)C(=O)N(C)C1=S | -100.2 | i | 132.9* | -7.4 | 13.5
CCOc1cc2c(cc1OCC)-n1cccc1C(c1cc(OC)ccc1F)NC2 (stereo not drawn) | 24.0 | i | 2.6 | -2.5 | -2.8
CC(=O)NC(Cc1ccc(N(CCCl)CCCl)cc1)C(=O)NCC(=O)NCC(=O)O (stereo not drawn) | 9.2 | i | 0.2 | -8.9 | 1.6
CCC(C)C1NC(=O)C(NC(=O)C(CC(C)C)N(C)C(=O)C2CCCN2C(=O)C(C)O)C(C)OC(=O)C(Cc2ccc(OC)cc2)N(C)C(=O)C2CCCN2C(=O)C(CC(C)C)NC(=O)[C@H](C)C(=O)[C@H](C(C)C)OC(=O)CC1O (stereo partly drawn) | 27.1 | . | 5.0 | -2.0 | -1.1
CN1C(=O)N(C)C(=O)C2(Cc3cc(NC(=O)c4ccc(F)cc4)ccc3N3CCCC32)C1=O (stereo not drawn) | 14.9 | i | 2.6 | -10.0 | -0.1
Cc1cc(C(=O)Nc2ccc3c(c2)OCCO3)nn1C(C)(C)C | 81.8* | i | -1.1 | -2.3 | 0.4
COc1ccccc1-c1cc(NC(C)=O)c2ncc(-c3ccccc3)n2c1 | . | i | . | . | .
O=C1NC(=O)N(c2ccccc2)C(=O)/C1=C/c1coc2ccc(O)cc2c1=O | -2.1 | + | 2.8 | -17.8 | -1.8
CCCCCn1c(=O)c(C(=O)Nc2ncccc2C)c(O)c2ccccc21 | 2.1 | ? | 2.2 | -8.3 | 3.7
Cc1ccc(-n2c(O)c(C=NCCN3CCNCC3)c(=O)[nH]c2=S)cc1 | 12.0 | i | -1.4 | -14.2 | 3.7

Source: PubChem
